Data from the supplement of paper PMC6992640.

system: HCI01 (cells of a triple-negative basal-like breast cancer xenograft); test: cell viability of combination (% of vehicle); higher = less cytotoxic; conditions: 1 µM; 72 h; partner dose: 10 nM
Experimental: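 PDX cells were treated for 72 h with each drug at 1 µM plus carfilzomib (10 nM; 100 nM for WHIM2). Luciferase viability is expressed as percent of vehicle.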

In order of rising “cell viability of combination” value:
1. CNCCC(Oc1ccc(C(F)(F)F)cc1)c1ccccc1.Cl (stereo not given) [Fluoxetine HCl] + CC(C)C[C@H](NC(=O)[C@H](CCc1ccccc1)NC(=O)CN1CCOCC1)C(=O)N[C@@H](Cc1ccccc1)C(=O)N[C@@H](CC(C)C)C(=O)[C@@]1(C)CO1 [Carfilzomib]  72.4
2. Cc1ccc(-n2[nH]c(C)c(NN=C3C=CC=C(c4cccc(C(=O)O)c4)C3=O)c2=O)cc1C [Eltrombopag] + CC(C)C[C@H](NC(=O)[C@H](CCc1ccccc1)NC(=O)CN1CCOCC1)C(=O)N[C@@H](Cc1ccccc1)C(=O)N[C@@H](CC(C)C)C(=O)[C@@]1(C)CO1 [Carfilzomib]  74.8
3. CC(C)COc1ccc(CNC(=O)N(Cc2ccc(F)cc2)C2CCN(C)CC2)cc1 [Pimavanserin] + CC(C)C[C@H](NC(=O)[C@H](CCc1ccccc1)NC(=O)CN1CCOCC1)C(=O)N[C@@H](Cc1ccccc1)C(=O)N[C@@H](CC(C)C)C(=O)[C@@]1(C)CO1 [Carfilzomib]  76.1
4. COC1=C(OC)C(=O)C(CCCCCCCCCCO)=C(C)C1=O [Idebenone] + CC(C)C[C@H](NC(=O)[C@H](CCc1ccccc1)NC(=O)CN1CCOCC1)C(=O)N[C@@H](Cc1ccccc1)C(=O)N[C@@H](CC(C)C)C(=O)[C@@]1(C)CO1 [Carfilzomib]  82.8
5. CC(NCCCc1cccc(C(F)(F)F)c1)c1cccc2ccccc12.Cl (stereo not given) [Cinacalcet HCl] + CC(C)C[C@H](NC(=O)[C@H](CCc1ccccc1)NC(=O)CN1CCOCC1)C(=O)N[C@@H](Cc1ccccc1)C(=O)N[C@@H](CC(C)C)C(=O)[C@@]1(C)CO1 [Carfilzomib]  89.6
